In PubChem BioAssay AID1851 (National Center for Advancing Translational Sciences (NCATS), 2009):
The campaign covered roughly 16,000 compounds. About 5,100 (32%) were called active. About 25% were inconclusive and are not listed. Calls follow the shape of the dose curve; as a rule, active = well fitted curve in the direction sought with a large enough effect; inconclusive = small, poorly fitted or top-dose-only effect, or effect the other way; inactive = no such curve, though single readings can be large or run the other way. This is one part of the list.

target: Cytochrome P450 3A4 (Homo sapiens) (UniProt P08684); experiment: Cytochrome panel assay with activity outcomes; details: recombinant CYP, pro-luciferin dealkylation, luminescence, p450-cyp3a4; series mostly up to 57.1 µM
Sequence (P08684 whole entry, looked up): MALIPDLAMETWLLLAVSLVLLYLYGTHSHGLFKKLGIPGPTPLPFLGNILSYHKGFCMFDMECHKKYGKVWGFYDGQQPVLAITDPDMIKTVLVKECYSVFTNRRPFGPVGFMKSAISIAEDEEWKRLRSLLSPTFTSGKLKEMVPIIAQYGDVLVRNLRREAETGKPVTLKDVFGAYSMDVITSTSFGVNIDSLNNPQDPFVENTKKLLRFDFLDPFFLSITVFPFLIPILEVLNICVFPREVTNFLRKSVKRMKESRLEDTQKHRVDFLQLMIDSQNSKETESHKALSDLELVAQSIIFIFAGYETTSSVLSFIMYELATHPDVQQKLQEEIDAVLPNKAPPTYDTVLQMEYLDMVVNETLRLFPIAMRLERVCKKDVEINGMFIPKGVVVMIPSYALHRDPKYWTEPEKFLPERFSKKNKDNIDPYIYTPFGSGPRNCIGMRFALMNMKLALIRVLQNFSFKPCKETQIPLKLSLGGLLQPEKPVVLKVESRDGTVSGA
% is scaled to controls: 0 for no effect and ±100 for the full control effect.

| Compound | AC50 | activity, negative = inhibition |
| --- | --- | --- |
| COc1ccccc1-c1cc(NCc2ccccc2)ncn1 | inactive | – |
| COc1ccc(N2CCN(C(CNC(=O)C3CCCCC3)c3cccnc3)CC2)cc1 (stereo not given) | 4.47 µM (active) | – |
| Cc1cc(C(C)(C)CC(C)(C)C)ccc1OCCOCC[N+](C)(C)Cc1ccccc1 | inactive | – |
| CN1CCc2cc(NC(=O)Nc3cccnc3)ccc21 | 12.6 µM (active) | – |
| COc1ccccc1CN(Cc1cc2cc(C)cc(C)c2[nH]c1=O)Cc1nnnn1CC1CCCO1 (stereo not given) | 10 µM (active) | – |
| COc1ccccc1NC(=O)C(C/C=C(\C)Cl)C(C)=O (stereo not given) | 14.1 µM (active) | – |
| C=CC[C@@H]1C=C[C@H](O/N=C(\C)CCN2CCc3nc(-c4ccccc4)c(-c4ccccc4)cc3C2)[C@H](CO)O1 | 3.98 µM (active) | – |
| CC(=O)C1=NOC(CNC(=O)c2c(-c3ccccc3Cl)noc2C)C1 (stereo not given) | 15.8 µM (active) | – |
| O=C(NCc1ccccc1)c1cccc(COc2cccc(Cl)c2)c1 | – | -29.3% [at 11.4 µM] (inactive) |
| CSc1nc(-c2ccccc2)nn1C(=O)c1ccccc1 | inactive | – |
| CCOc1cc(/C=C2\N=C(C)OC2=O)cc(Br)c1OCC(=O)OC | 10 µM (active) | – |
| Cc1cc(C)c(C(N)=O)c(NC(=O)Nc2ccccc2)n1 | inactive | – |
| Clc1ccccc1-c1ccc2ncnc(NCCN3CCOCC3)c2c1 | 5.01 µM (active) | – |
| O=C(O)C(Cc1cccs1)C(=O)O | – | -8.79% [at 11.4 µM] (inactive) |
| COc1ccccc1NC(=O)CN1CCN(C2c3ccccc3-c3ccccc32)CC1 | 12.6 µM (active) | – |
| COc1cccc(-c2cc(N(C)Cc3ccco3)ncn2)c1 | 25.1 µM (active) | – |
| Cc1ccc(/C=C/C(=O)NC(=S)Nc2ccccc2C(=O)NC2CCCCC2)cc1 | 8.91 µM (active) | – |
| CC(C)(CN)CN | – | -13.3% [at 11.4 µM] (inactive) |
| CCCCc1nc(SCC(=O)Nc2ncccn2)n[nH]1 | inactive | – |
| CC(C)CNCC(=O)N1c2ccccc2Sc2ccccc21 | 11.2 µM (active) | – |
| COc1ccc(CNc2ncnc3ccc(-c4ccccc4OC)cc23)c(OC)c1 | 2 µM (active) | – |
| CC(Sc1nnc(C(C)N(C)C)n1-c1ccc(Cl)cc1)C(=O)Nc1ccc2c(c1)OCO2 (stereo not given) | 0.891 µM (active) | – |
| COC(=O)c1ccc(C(NC(=O)c2ccco2)[C@]2(C)C[C@H]2C2CCCCC2)cc1 (stereo not given in full) | 7.94 µM (active) | – |
| Cc1cccc(OC(=O)CN2C(=O)C3C4CCC(C4)C3C2=O)c1C (stereo not given) | 14.1 µM (active) | – |

| Compound | AC50 | activity, negative = inhibition |
| --- | --- | --- |
| CC(=O)Nc1ccccc1C(=O)C(=O)O | inactive | – |
| CN(C)Cc1ccccc1-c1ccc2ncnc(NC3CCNCC3)c2c1 | inactive | – |
| Fc1ccc(Cn2c(SCc3ccc(F)c(F)c3)nnc2C(F)(F)F)cc1 | 15.8 µM (active) | – |
| Cc1nn2c3c(cnc2c1-c1ccccc1)C(=O)CC(c1ccccc1)C3 (stereo not given) | inactive | – |
| CCNc1ncc2nc(C)c(=O)n(Cc3cccs3)c2n1 | 15.8 µM (active) | – |
| CN1CCN(C(=O)C(C(=O)c2ccc(F)cc2)n2ccccc2=O)CC1 (stereo not given) | inactive | – |
| CCOC(=O)c1cc2c(=O)n3ccccc3nc2n(CCCOC)c1=NC(C)=O | inactive | – |
| CCn1c(=O)[nH]c2cc(Cl)c(Cl)cc21 | 12.6 µM (active) | – |
| CCCCCN1CC(O)=C(c2nc(-c3ccc(Cl)cc3)cs2)C1=N | inactive | – |
| O=C(O)CN(CCN(CC(=O)O)CC(=O)O)CC(=O)O.[Cu] | – | 10.2% [at 11.4 µM] (inactive) |
| Cc1ccc(/C=C/C(=O)c2nc3ccccc3[nH]2)cc1 | – | -18.1% [at 2.29 µM] (inactive) |
| CCOC(=O)Cc1csc(NC(=O)c2ccc(Cl)nc2)n1 | 14.1 µM (active) | – |
| COc1cccc(Nc2ncc3ncc(=O)n(CCC#N)c3n2)c1 | 15.8 µM (active) | – |
| O=[N+]([O-])c1cccc(-c2nc(-c3ccncc3)no2)c1 | 0.562 µM (active) | – |
| COc1ccccc1N1CCN(c2nc(-c3ccccc3)cc(C(F)(F)F)n2)CC1 | inactive | – |
| Oc1ccc2ccccc2c1/C=C\c1ccc2c(Br)cc(Br)c(O)c2n1 | – | -13.3% [at 11.4 µM] (inactive) |
| CC1CCCC(C)N1CC(O)COCC1COc2ccccc2O1 (stereo not given) | inactive | – |
| Cc1ccc(-n2[nH]c(=O)c3cccnc32)cc1 | inactive | – |
| O=c1oc2c(Cl)cc(Cl)cc2cc1-c1nnc(Nc2ccccc2F)s1 | inactive | – |
| Cc1ccc(S(=O)(=O)/N=C(/Nc2c(C)n(C)n(-c3ccccc3)c2=O)c2ccc(Cl)cc2)cc1 | 3.16 µM (active) | – |
| Brc1[nH]nc2ccccc12 | inactive | – |
| COc1ccc(/C=C(\C#N)C(N)=O)cc1OC | – | -6.66% [at 11.4 µM] (inactive) |
| O=C(CCNc1cccc(Cl)c1)c1cccs1 | 14.1 µM (active) | – |
| Cc1ccccc1C(=O)N/N=C/c1ccncc1 | 7.08 µM (active) | – |

| Compound | AC50 | activity, negative = inhibition |
| --- | --- | --- |
| COc1cccc(-c2nc(Nc3ccncc3)c3ccccc3n2)c1 | 2.51 µM (active) | – |
| O=c1c(C=Nc2ccc(Oc3ccccc3)cc2)c[nH]n1-c1cccc(Cl)n1 | inactive | – |
| COc1cccc(CN2CCN(Cc3cc(OC)c(OC)cc3[N+](=O)[O-])CC2)c1 | – | -15.7% [at 2.29 µM] (inactive) |
| O=C(O)c1cccnc1 | inactive | – |
| N=c1n(CCN2CCOCC2)c2ccccc2n1CC(=O)c1ccc(Cl)c(Cl)c1 | – | 11.5% [at 2.29 µM] (inactive) |
| CCOC(=O)Oc1c(OC)cc(C(=O)O[C@H]2C[C@H]3CN4CCc5c([nH]c6cc(OC)ccc56)[C@@H]4C[C@H]3[C@@H](C(=O)OC)[C@@H]2OC)cc1OC | – | -29.6% [at 25.6 µM] (inactive) |
| NCCS(=O)O | inactive | – |
| Cc1noc(C)c1-c1nc(Nc2ccncc2)c2ccccc2n1 | 0.316 µM (active) | – |
| Cc1ccc(-c2cc(C(=O)NCc3ccco3)c3ccccc3n2)s1 | 10 µM (active) | – |
| N#Cc1cccc(-c2cncnc2NCc2cccs2)c1 | 1.26 µM (active) | – |
| CCO[P@]1(=O)OC[C@@H]2O[C@H](n3cnc4c(N)ncnc43)[C@H](O)[C@@H]2O1 | – | 7.34% [at 11.4 µM] (inactive) |
| COC(=O)c1c(C)oc2ccc(N(C(=O)c3ccncc3)S(=O)(=O)c3ccccc3)cc12 | 7.08 µM (active) | – |
| CCCN(C(=S)Nc1ccccc1)C1CCS(=O)(=O)C1 (stereo not given) | inactive | – |
| CN(C)Cc1ccccc1-c1cncnc1NCc1cccnc1 | 1.58 µM (active) | – |
| O=c1c2ccccc2nc2n1C(CSCc1cccc(C(F)(F)F)c1)CS2 (stereo not given) | 4.47 µM (active) | – |
| Cc1noc(NS(=O)(=O)c2ccc(NC(=O)CC34CC5CC(CC(Br)(C5)C3)C4)cc2)c1C | 6.31 µM (active) | – |
| COc1ccc(OC)c2[nH]c(=O)c(CCNC(=O)COc3ccccc3)cc12 | 10 µM (active) | – |
| O=C(NC(=S)N(Cc1ccccc1)Cc1ccccc1)c1ccccc1F | 15.8 µM (active) | – |
| Cc1ccc(-c2ccc(/C=N/N3C(=O)C4C5C=CC(C6CC56)C4C3=O)o2)c([N+](=O)[O-])c1 (stereo not given) | 2.24 µM (active) | – |
| NC[C@@H]1O[C@H](O[C@@H]2[C@H](O[C@@H]3O[C@H](CO)[C@@H](COC[C@H]4O[C@@H](CN)[C@@H](O)[C@@H](O)[C@@H]4N)[C@@H]3O)[C@@H](O)[C@@H](N)C[C@H]2N)[C@@H](N)[C@H](O)[C@@H]1O | inactive | – |
| Cc1ccc(N(CC(N)=O)C2SC(=O)N(Cc3cccc(C(=O)O)c3)C2=O)cc1 (stereo not given) | inactive | – |
| CCCCOC(=O)NS(=O)(=O)c1sc(CC(C)C)cc1-c1ccc(Cn2c(CC)nc3c(C)cc(C)nc32)cc1 | 3.16 µM (active) | – |
| CCOC(=S)SCC(=O)O | – | -14.7% [at 11.4 µM] (inactive) |
| Nc1nc2c(c(=O)[nH]1)CN(CCCN1CCOCC1)CN2 | – | -5.39% [at 11.4 µM] (inactive) |

| Compound | AC50 | activity, negative = inhibition |
| --- | --- | --- |
| Cc1ccc(C(=O)Nc2ccc(N3CCOCC3)nc2)cc1 | inactive | – |
| COc1ccc(O[C@H]2C=C[C@@H](c3ccccc3)O[C@H]2COC(=O)CC/C(C)=N/O[C@@H]2O[C@H](COC(C)=O)[C@H](OC(C)=O)[C@H](OC(C)=O)[C@H]2OC(C)=O)cc1 | 5.01 µM (active) | – |
| CN1CCN(c2ncc3nc(-c4cccs4)c(=O)n(-c4ccccc4)c3n2)CC1 | 31.6 µM (active) | – |
| CC(C)C(=O)C(C)(C)CCc1ccccn1 | – | -11% [at 11.4 µM] (inactive) |
| O=C(NCC(c1cccnc1)N1CCOCC1)Nc1ccccc1 (stereo not given) | 14.1 µM (active) | – |
| COc1cccc(Cn2c(=O)c(CCc3ccccc3)nc3cnc(N4CCNCC4)nc32)c1 | 15.8 µM (active) | – |
| O=C(/C=C/c1ccccc1)N/C(=C/c1ccccc1)C(=O)Nc1ccccc1O | 14.1 µM (active) | – |
| C=CCc1cccc(C2Nc3ccccc3C(=O)N2O)c1O (stereo not given) | 20 µM (active) | – |
| CCC(=O)[C@@H](c1ccccc1)c1ccccn1 | – | -1.45% [at 11.4 µM] (inactive) |
| CC(C)(C)NCC[C@@H](O)c1cc(C(F)(F)F)nc2c(C(F)(F)F)cccc12 | – | -13.6% [at 11.4 µM] (inactive) |
| CCOC(=O)c1ccccc1OCc1cc(/C=N/n2cnnc2)ccc1OC | inactive | – |
| COc1ccc(-c2nc3cnc(N(C)C)nc3n(CCc3ccccc3)c2=O)cc1 | inactive | – |
| C[C@@H]1CN2[C@H](c3ccc(Br)cc3)[C@H](C)CC[C@H]2C(=O)O1 | – | -28.2% [at 11.4 µM] (inactive) |
| O=C(NCc1ccc2c(c1)OCO2)C1CC(c2cccc(Br)c2)=NO1 (stereo not given) | 0.708 µM (active) | – |
| O=C(Nc1cccc(F)c1)N1CCCC2(CCN(C(=O)c3ccncc3)CC2)C1 | 6.31 µM (active) | – |
| O=C(Nc1ccc2ccccc2c1)c1onc2c1CCCC2 | inactive | – |
| CC12CC[C@@H]3c4ccc(OP(=O)(O)O)cc4CCC3C1CCC2=O (stereo not given in full) | – | 5.91% [at 11.4 µM] (inactive) |
| O=C(C1CCN(S(=O)(=O)N2CCOCC2)CC1)N1CCN(c2ccccc2)CC1 | inactive | – |
| CC1=C/C(=C(/c2ccc(O)c(C)c2)c2ccccc2C(=O)O)C=CC1=O | 1.58 µM (active) | – |
| O=C(CSCc1ccc(Cl)cc1)Nc1ccc2c(c1)OCCO2 | – | -20.7% [at 11.4 µM] (inactive) |
| O=C1C2=CC[C@@H]3C(=O)N(c4ccc(F)cc4F)C(=O)[C@H]3[C@H]2[C@H](O)[C@H]2O[C@H]12 | – | -21.3% [at 11.4 µM] (inactive) |
| CN(C)c1nccc(N(Cc2ccccc2)Cc2ccccc2)c1C#N | 12.6 µM (active) | – |
| COc1ccc(C2C(C(=O)N3CCOCC3)c3ccccc3C(=O)N2c2ccc(OC)cc2)cc1 (stereo not given) | 8.91 µM (active) | – |
